# Screening results: PubChem, National Center for Advancing Translational Sciences (NCATS)
# SMN2 splice up – SMN2 splice variant enhancement. HEK293 SMN2-luciferase splicing reporter, luminescence, 30-36 h. Potency, µM (titrated, usually from 46.1 µM), without a hit: at the highest dose activity change, positive = activation, hits mostly activators. hit rate 2.8% among 210,000. AID 1458; also: % of control where 0% means no effect; nearly all actives have a fitted effect of over 55% in size
#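 HEK293 cells carry an SMN2 minigene-luciferase reporter in which exon 7 inclusion puts luciferase in frame. Cells were seeded at 2000 cells/well, attached for 10-12 hours, then exposed to compounds for 30-36 hours at 37C before ONE-Glo luminescence.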
# ELG1 repair inh – inhibitors of ELG1-dependent DNA repair in HEK293T cells | HEK293T ELG1-luciferase reporter, luminescence, 16 h; DNA damage induced by 5-fluorouridine | hit rate 2.3% among 330,000 | Potency, µM (highest dose often 46.1 µM), inactives show at the highest dose activity change, negative = inhibition, most hits filed as inhibitors; also: % is scaled to controls: 0 for no effect and ±100 for the full control effect; nearly all actives have a fitted effect of over 55% in size
#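 Quantitative HTS, concentration-response format. 2,000 cells/well co-treated with 5-fluorouridine and compound, 16 hr in 5% CO2 at 37 °C; ONE-Glo luminescence read after 30 min.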
# ELG1 genotoxic – inducers of genotoxicity in HEK293T ELG1-luciferase cells; Potency, µM (series often up to 46 µM), without a hit: top-dose activity change, positive = activation, most hits filed as activators; HEK293T ELG1-luciferase reporter, luminescence, 16 h; hit rate 1.3% among 330,000; AID 504466; also: % of control where 0% means no effect; nearly all actives have a fitted effect of over 60% in size
#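 HEK293T cells expressing luciferase-tagged ELG1 were treated with compound or DMSO for 16 hr at 37°C. Luciferase activity was then read after 30 min with ONE-Glo at room temperature; rising signal flags genetic stress.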
# Rab9 prom act – activators of Rab9 promoter. hit rate 2.8% among 320,000. Huh7 Rab9 promoter-luciferase reporter, luminescence, 24 h. AID 485297. Potency, µM (series often up to 9.22 µM), for the others: at the highest dose activation, negative = inhibition, actives largely listed as activators; also: % of control where 0% means no effect; nearly all actives have a fitted effect of over 60% in size
#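 Steps: seed 1500 Huh7 Rab9-luc cells per well, rest 2 h at 37 °C; add compound in DMSO; incubate 24 h; add luciferase reagent, 10 min ambient; read luminescence.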
# FLuc counter – inhibits or activates purified firefly luciferase, miR-21 counter-screen; P08659; purified FLuc, Km substrates, luminescence inhibition; Potency, µM (doses to about 57.5 µM), without a hit: top-dose activity change, negative = inhibition, usual class: inhibitors; hit rate 6.9% among 360,000;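 also: plate controls were vehicle for no effect and reference inhibitor for full effect; nearly all actives have a fitted effect of over 55% in size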
# Target sequence (P08659 whole entry, looked up): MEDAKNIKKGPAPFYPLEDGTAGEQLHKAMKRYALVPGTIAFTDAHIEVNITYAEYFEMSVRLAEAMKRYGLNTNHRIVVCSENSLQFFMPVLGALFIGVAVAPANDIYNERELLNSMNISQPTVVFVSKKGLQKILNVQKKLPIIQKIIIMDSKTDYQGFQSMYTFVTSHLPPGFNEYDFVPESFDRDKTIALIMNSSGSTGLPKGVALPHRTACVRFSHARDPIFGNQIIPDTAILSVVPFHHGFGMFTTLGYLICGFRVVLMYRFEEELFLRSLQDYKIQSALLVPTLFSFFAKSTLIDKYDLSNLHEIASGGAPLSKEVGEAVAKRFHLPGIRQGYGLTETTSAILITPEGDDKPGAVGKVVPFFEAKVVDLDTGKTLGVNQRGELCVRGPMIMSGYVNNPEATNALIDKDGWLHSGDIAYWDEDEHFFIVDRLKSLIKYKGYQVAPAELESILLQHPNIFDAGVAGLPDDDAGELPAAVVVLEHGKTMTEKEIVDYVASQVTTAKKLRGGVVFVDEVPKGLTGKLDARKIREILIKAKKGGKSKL
#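 Biochemical qHTS of compounds, final roughly 60 µM downward over six points, against 10 nM purified firefly luciferase using Km concentrations of substrates (10 uM D-luciferin, 10 uM ATP) in Tris acetate pH 7.5 buffer; luminescence output.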
# NPC1 prom act – NPC1 promoter activation; Huh7 NPC1 promoter luciferase reporter, 24 h; Potency, µM (highest dose often 9.22 µM), for inactives: at the highest dose activation, actives largely listed as activators; hit rate 2.4% among 320,000; also: % of control where 0% means no effect; nearly all actives have a fitted effect of over 60% in size
#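 Quantitative HTS used a cell-based reporter: Huh7 cells stably bearing the NPC1 promoter upstream of luciferase were treated with compounds for 24 h, and promoter activation was read as luminescence.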
# * = called active by the depositor; ? = inconclusive; nt = not tested or not shown; ! = not active in a repeat; [ ] = another dose, or the depositor's remark. A selection: hits, their analogues and other compounds. The true share with any hit is near 9.4%. Calls follow the shape of the dose curve; as a rule, active = well fitted curve in the direction sought with a large enough effect; inconclusive = small, poorly fitted or top-dose-only effect, or another doubt; inactive = no such curve, though single readings can be large; an effect the other way counts as inactive or inconclusive. Potency is read from the fitted curve at half-maximal effect.
SMILES,SMN2 splice up,ELG1 repair inh,ELG1 genotoxic,Rab9 prom act,FLuc counter,NPC1 prom act
COc1cccc(NC(=O)CN(C)C(=O)c2ccccc2Sc2ccccc2C#N)c1,nt,?,-1%,2%,1%,-5%
COc1ccc(/C=N/Nc2ccccn2)cc1O,nt,?,?,?,6.7µM*,?
CN(C(=O)/C=C/c1ccc2c(c1)OCO2)c1ccccc1,?,?,8%,?,?,?
COC(=O)Cn1c(=NC(=O)c2ccc([N+](=O)[O-])s2)sc2cc(Br)ccc21,17%,?,10%,-2%,-18%,-4%
Cc1cc(Cl)c2oc(C(=O)N(C)Cc3cc(C)[nH]n3)c(C)c2c1,nt,5%,14%,2%,-2%,2%
O=C(COC(=O)[C@@H]1CCCN1C(=O)c1cccs1)Nc1cccc([N+](=O)[O-])c1,nt,1%,4%,nt,nt,nt
N/C(Cc1ccc(Cl)cc1Cl)=N\OC(=O)c1ccccc1,-4%,-12%,0%,2%,-19%,0%
Cn1c(=O)c2[nH]c(CCC(=O)O)nc2n(C)c1=O,-1%[9.22 µM],nt,nt,nt,nt,nt
O=C(N/N=C1\C(=O)c2cccc3cccc1c23)c1ccc(O)cc1,23%,?,3%,21%,2.1µM*,0%
CCn1c(CN2CCC(C)CC2)nc2cc(NC(=O)COc3ccc([N+](=O)[O-])cc3)ccc21,nt,nt,nt,nt,-2%,nt
COc1ccc(Oc2nc(-c3ccccn3)nc3ccccc23)cc1,nt,9.2µM*,-6%,-3%,-18%,-1%
N#C/C(=N\Nc1ccc(F)cc1)C(=N)N1CCCCCC1,4µM*,?,?,0.89µM*,2.7µM*,0.45µM*
Cc1ccc(NC(=O)c2c(O)c3ccccc3n(C)c2=O)nc1,?,?,15%,12%,?,3.5µM*
O=C(CN1C(=O)c2ccccc2S1(=O)=O)c1ccc(F)c(F)c1,nt,30%,-2%,?,11µM*,?
CCN(CC)c1ccc2cc(-c3nc4ccccc4[nH]3)c(=O)oc2c1,0%,?,0.15µM*,0.1µM*,0.076µM*,0.28µM*
O=C(O)c1ccccc1N/N=C\c1ccnc2ccccc12,5µM*,?,0.58µM*,?,0.17µM*,0.35µM*
O=C(Oc1ccc(/C=N/NC(=O)c2ccccc2O)cc1)c1ccccc1,-2%,?,?,-3%,?,2%
CC(C)(C)CC(=O)Nc1nnc(C(F)(F)F)s1,-8%,-13%,-1%,-6%,-2%,0%
Cn1c(=O)c2c(nc(CN3CCN(Cc4ccccc4)CC3)n2Cc2ccc(Cl)cc2)n(C)c1=O,-7%,21µM*,-17%,0%,0%,-3%
O=C(NCc1ccccc1Cl)C1CCCN(C(=O)c2cnn(-c3ccc(F)cc3)c2-n2cccc2)C1 (centres undefined),nt,nt,nt,nt,-4%,nt
O=C(Nc1ccccc1)Nc1nnc(CSCc2ccccc2Cl)s1,-76%,?,-1%,-1%,2%,1%
Cc1ccc(-n2nnnc2SCC(=O)NC(=O)Nc2ccc3c(c2)OCCO3)cc1,19%,?,15%,?,21µM*,28%
COCCN1C(=O)/C(=C/c2ccc(N3CCCC3)cc2)SC1=S,14%,18%,8%,?,?,?
CCOC(=O)c1ccc(NC(=O)CN2C(=O)CSC(C)C2=O)cc1 (centres undefined),-18%,26%,1%,-4%,17µM*,-4%
CCc1cc2c(=O)n(-c3ccc(C)cc3)cnc2s1,3.2µM*,?,?,2.5µM*,11µM*,4µM*
Oc1cccc(Nc2ncnc3c2oc2ccccc23)c1,nt,?,13µM*,?,8.5µM*,3.5µM*
Cc1cc(Cl)ccc1OCCCC(=O)OCC(N)=O,17%,-7%,1%,-12%,27µM*,-7%
CCCc1ccc(-c2cc(C(=O)NN3CCOCC3)c3ccccc3n2)cc1,?,?,8%,?,1.7µM*,?
